The text below walks through data of ChEMBL document CHEMBL4513216, “Probing the Open Global Health Chemical Diversity Library for Multistage-Active Starting Points for Next-Generation Antimalarials” (ACS Infect Dis, 2020).

SMILES strings stand for the structures. Out of some 69,000 compounds screened, about 8,600 (12%) showed an effect of 50% or more. The list comes from a sample in which strong results are over-represented; it also holds similar structures and randomly drawn compounds.

The test deals with Plasmodium berghei. Nature of the test: Screen against P. berghei liver stage (PbLuc), transformed with Luciferase, at 10uM. It counts as functional, HepG2. Conditions: tested at 10 uM.
Regarding `Cc1noc2ncc(C(=O)NCC3CCCO3)cc12` (stereo unspecified), the INHIBITION was determined as -17.45%.
Then `COc1cccc(OC2CN(C(=O)c3sccc3C)C2)c1`, with -17.6%; and `CC(NC(=O)C1CC1)c1cc(O)nc(-c2cccnc2)n1` (stereo unspecified), with 10.3035%; and `COc1ccccc1CN1CCCC(Cc2nccnc2N)C1` (stereo unspecified), with 21.1%.
Then `Cc1nc(C)n(C2CCCN(C(=O)c3cscn3)C2)n1` (stereo unspecified), with 60.2%; and `c1cnnc(N2CCCC2CNCc2noc(C3CC3)n2)c1` (stereo unspecified), with -29.8%.
The same measure for `CC(C)C(=O)N1CCc2onc(C(=O)NCCN(C)C)c2C1`: 39.4%; for `CC(=O)N1CCCC2(C1)CN(C(=O)Cc1ccccc1)CCO2` (stereo unspecified): 41.6%; for `CCN1CC2(CC1=O)CN(C(=O)c1ccsc1)CCN(C(=O)N(C)C)C2` (stereo unspecified): 56.1%.
Turning to `CC(C)(C)n1nnnc1CN(Cc1ccccc1)Cc1ccc(Cl)cc1`, the INHIBITION is on record as 81.4%.
Then `CCOc1cc(CNC(=O)C(C#N)c2nc(C)cs2)ccc1OC(F)F` (stereo unspecified), with 42.8%; and `COc1cccc([C@@]2(O)CC[C@@H]3CN(C(=O)c4cn(C)nc4C)C[C@@H]32)c1`, with -1.95%; and `Cc1ccccc1NCc1nc2n(n1)CCCCC2`, with 34.2%.
Then `CO[C@H]1CN(C(=O)c2ccc3oc(C)cc3c2)C[C@@]12CCCO2`, with 63.4%; and `Cc1ccoc1C(=O)NCCS(=O)(=O)N1CCSCC1`, with 4.52%; and `CCS(=O)(=O)N1CCCN(CCCOC)CC1`, with 63%.
Turning to `CC(NC(=O)NCCNc1ncccn1)c1cccs1` (stereo unspecified), the INHIBITION stood at 56.6%.
Then `Cc1cc2nc(SCC(=O)N3CCCC3)n(Cc3ccco3)c(O)c-2n1`, with 34.2%.
The same measure for `CNC(=O)C1(c2cnccn2)CCCN1C(=O)c1cccc(F)c1` (stereo unspecified): 1.5%.
Then `Cc1ccccc1CCC1CCCN(C(=O)Cc2cc(=O)[nH]c(N)n2)C1` (stereo unspecified), with -33%; and `CCCC1COCCN1Cc1ccc(C(=O)O)cc1` (stereo unspecified), with 19.8%.
`Cc1ccccc1CN1CCN(C(C)c2nc(C3CC3)no2)CC1` (stereo unspecified): the INHIBITION is given as 5.7%.
Consider `CC(=O)N1CCC1c1cc(N2CCNC(=O)C2)nc(C)n1` (stereo unspecified), for which the INHIBITION amounted to 12.84%.
Turning to `Cc1nc2sc(C(=O)N3CCNC(=O)C3)c(C)c2c(=O)[nH]1`, the INHIBITION is reported as -4.35%.
The same measure for `O=C(c1ccco1)N1CCc2ncc(CN3CCOCC3)n2CC1`: 5.44%.
Then `Cc1noc(C)c1CN1CCCCC1CCc1ccc(O)cc1` (stereo unspecified), with 12.6%.
Then `CS(=O)(=O)N1CCc2ccc(C(=O)N3CCn4ncnc4C3)cc21`, with -4.68%; and `CNC(=O)Cn1ccc2ccc(NC(=O)NC(C)C(C)C)cc21` (stereo unspecified), with 15.5%; and `C=Cn1ncc(CN2C[C@@H]3CCCN3C[C@H]2CCSC)c1C`, with 30.1%.
For `COC(=O)CSCc1nc(-c2ccc(Cl)cc2)no1`, the INHIBITION was 48.8%.
On to `Cc1nccn1-c1nccnc1C1CCN(Cc2ccc(F)cc2)CC1`, for which the INHIBITION was 71.1%.
The same measure for `CCN1CCOC(CNCc2ccccn2)C1` (stereo unspecified): 33%; for `Cc1cccc(CN(Cc2nc3c(cnn3C)c(=O)[nH]2)C2CC2)c1`: 23.7%; for `CCc1ncc(C(=O)N2C[C@@H](C)O[C@@H](C)C2)cn1`: 24.8%.
Turning to `CCn1cnnc1CNC(=O)NCC(C(C)C)N1CCC(C)CC1` (stereo unspecified), the INHIBITION is 37.1%.
Consider `CC1c2ccsc2CCN1Cc1cc2c(cc1O)OCO2` (stereo unspecified), for which the INHIBITION is 18.2%.
The same measure for `CCc1csc(CNC(=O)C(CC)n2cccn2)n1` (stereo unspecified): 19.8%.
The same measure for `CSc1ccc(NCc2csc(CS(C)(=O)=O)n2)cc1F`: 17%; for `O=C(c1cccc(F)c1)N1CC[C@H]2[C@H]1CCN2CC1CCOCC1`: 59%; for `CCc1nsc(N2CCCN(C(=O)c3ccc(OC)cc3)CC2)n1`: 33.5%.
The same measure for `CN(C)CC1(O)CCN(Cc2cnc3c(-c4ccccc4)cnn3c2)C1` (stereo unspecified): 20.2%; for `COCC(=O)NCCCn1nc2ccccn2c1=O`: 19.7%.
On to `COc1cccc(OC2CN(C(=O)CCn3cnnn3)C2)c1`, for which the INHIBITION amounted to 55.9%.
The same measure for `CN(C)CCNC(=O)CCn1ncc2c(Cl)cccc21`: 55.7%; for `CN(C)CCO[C@H]1CN(Cc2cccc(C#N)c2)[C@@H]2COC[C@H]12`: -46.9%; for `Cc1cccc(C)c1NC(=O)NCC1CCCN(C2CCOCC2)C1` (stereo unspecified): -15%.
Then `CC(=O)c1cccc(OCCCC(=O)N(C)Cc2cscn2)c1`, with 5.68%; and `CN(Cc1nccn1CC(F)(F)F)C(=O)c1ccc2c(c1)OCO2`, with 6.33%; and `CN(C)[C@H]1COC[C@@H]2CN(Cc3ccc4c(c3)OCO4)C[C@@H]21`, with 12.1%.
On to `CC(CCc1ccccc1F)C(=O)NS(=O)(=O)N(C)C(C)C` (stereo unspecified), for which the INHIBITION is listed as 80.9%.
The same measure for `CCOc1ccc(CNC(C)c2c(C)nn(C)c2C)cc1` (stereo unspecified): -88.5%; for `CC(C)c1nnc(N2C[C@H]3CC[C@@H](C2)N(CC2CCC2)C3)s1`: 44.6%.
The same measure for `Cn1c(CN2CCCCCC2)cc(=O)c(O)c1CN1CCCC1`: 63.1%.
Then `c1ccc(CN2CCN3C[C@H](Oc4cncnc4)C[C@H]3C2)nc1`, with -8.6%.
`CN(C)Cc1cnc2n1CCN(Cc1ccsc1)CC2`: the INHIBITION was 16.8%.
Then `CC(CC(=O)NCCS(N)(=O)=O)C1CCCCC1` (stereo unspecified), with 16%.
